Screening data as filed in PubChem BioAssay.
LmPK inhibitor – qHTS Assay for Inhibitors of Leishmania Mexicana Pyruvate Kinase (LmPK); Q27686; purified LmPK, Kinase-Glo ATP luminescence, 1 h; Potency, µM (highest dose often 57.5 µM), for inactives: at the top dose activity change, negative = inhibition, actives largely listed as inhibitors; hit rate 0.37% among 290,000; also: potency is read from the fitted curve at half-maximal effect; % is scaled to controls: 0 for no effect and ±100 for the full control effect
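Pyruvate kinase activity monitored as ATP production (luciferase luminescence). Conditions: 0.1 nM enzyme, 0.5 mM PEP, 0.1 mM ADP, 1 h, RT; normalized against uninhibited and no-enzyme wells.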
Cycloheximide cs – Cycloheximide Counterscreen for Small Molecule Inhibitors of Shiga Toxin. cell reporter, cycloheximide protein synthesis inhibition counterscreen. max response, %. hit rate 12% among 300,000; in the data active = max response mostly above about 13%, no sharp cut-off; inactive = mostly below about 14%; also: read at 38.3 µM for the half of the compounds with a filed dose; 0% is about no effect
Giardia FBPA inh – qHTS Assay for Inhibitors of Fructose-1,6-bisphosphate Aldolase from Giardia Lamblia. A8B2U2. purified Giardia FBPA. Potency, µM (doses to about 59.6 µM), for the others: at the top dose activity, negative = inhibition, hits mostly inhibitors. hit rate 0.71% among 290,000; also: potency is read from the fitted curve at half-maximal effect; % is scaled to controls: 0 for no effect and ±100 for the full control effect; nearly all actives have a fitted effect of over 55% in size
Target sequence (A8B2U2 whole entry, looked up): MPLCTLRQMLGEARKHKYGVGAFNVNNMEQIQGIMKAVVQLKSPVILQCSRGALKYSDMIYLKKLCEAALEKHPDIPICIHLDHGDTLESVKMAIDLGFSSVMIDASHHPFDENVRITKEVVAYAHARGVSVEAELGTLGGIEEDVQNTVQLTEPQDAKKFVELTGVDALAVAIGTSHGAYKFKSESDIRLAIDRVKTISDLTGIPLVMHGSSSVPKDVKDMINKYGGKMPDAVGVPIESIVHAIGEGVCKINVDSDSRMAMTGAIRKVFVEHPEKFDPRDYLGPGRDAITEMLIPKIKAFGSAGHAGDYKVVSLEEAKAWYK
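40 nM FBPA preincubated 10 min at RT with compound (up to 57.5 uM final), then substrate plus GAPDH/TPI/NAD/arsenate coupling and diaphorase/resazurin added. Fluorescence read after 20 min at RT, 525/598 nm.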
NS1 inh – qHTS Assay for Inhibitors of Influenza NS1 Protein Function. hit rate 0.4% among 270,000. Potency, µM (top dose mostly 46.1 µM), for the others: top-dose activity, positive = more growth; calls by dose curve; also: potency is read from the fitted curve at half-maximal effect; actives are rising curves; nearly all actives have a fitted effect of over 50% in size
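Recovery from NS1-induced slow growth read by OD600 in budding yeast switched to galactose assay medium (pH 6.0, -URA) at 1:100 dilution. Compound 23 nl per well; the matching strain lacking NS1 serves as control.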
Shiga inhibitor – A qHTS for Small Molecule Inhibitors of Shiga Toxin; hit rate 9.2% among 290,000; Vero cells, Shiga toxin protein synthesis inhibition reporter; inhibition, % at 38.7 µM; AID 2315, 2010; in the data active = inhibition mostly above about 28%, no sharp cut-off; inactive = mostly below about 43%; also: 0% is about no effect
Active calls of the source: *; ? = inconclusive; · = no result shown; + = active, no number; [ ] = dose if it differs, or a comment. Compounds with a hit are over-represented: about 14% of the library has one in this group of screens. Unless noted, calls follow the shape of the dose curve; as a rule, active = well fitted curve in the direction sought with a large enough effect; inconclusive = small, poorly fitted or top-dose-only effect, or another doubt; inactive = no such curve, though single readings can be large; an effect the other way counts as inactive or inconclusive.

SMILES	LmPK inhibitor	Cycloheximide cs	Giardia FBPA inh	NS1 inh	Shiga inhibitor
Cn1ccnc1SCC(=O)c1ccc(Br)cc1	?	38*	-9%	-4%	60*
CCN(CC)CCN1C(=O)c2ccccc2NC1c1ccc(C)cc1 (centres undefined)	-3%	1	-1%	3%	-7
Cc1nnc(SCC(=O)Nc2ccc(S(=O)(=O)N3CCCCC3)cc2)s1	-7%	-2	·	-2%	31
CCOC(=O)c1cccc(C(=O)Nc2nc3ccc(OC)cc3s2)n1	1%	21	-11%	·	39*
O=C(NC1=NCCS1)c1ccccc1Cl	-2%	8.2*	7%	-25%	15
COC(=O)[C@H](Cc1ccccc1)NC(=O)[C@H]1C[C@@H]1[C@H](NC(=O)OCc1ccccc1)c1ccccc1	·	·	2%	·	·
COc1ccc2c(c1)CN([C@H](C)[C@@H]1CC[C@@H]3[C@H]4CC[C@H]5C[C@@H](O)CC[C@@]5(C)[C@H]4CC[C@]31C)CO2	·	·	·	-31%	·
Cc1occc1-c1nnc(SCc2nnc(-c3ccc(Cl)cc3)o2)n1C	4%	31*	12%	-14%	65*
COc1ccccc1CN1CC(C(=O)NCCc2ccc(C)o2)CCC1=O (centres undefined)	10%	13	·	-10%	-3
COC(=O)c1cc(/C=C/c2ccccc2)[nH]n1	0%	20*	9%	-32%	25*
CSc1nsc(SC)c1C(=O)Nc1ccc(C(C)(C)C)cc1	-5%	10	-14%	10%	53*
COc1cccc(S(=O)(=O)Nc2ccc3c(c2)OCCO3)c1	1%	37*	5%	12%	52*
Cc1ccc(-c2csc(C3=C(O)CN(NC(=O)c4ccc([N+](=O)[O-])cc4)C3=N)n2)cc1	3%	-2	2%	8%	-1
CNc1nnc(Sc2ncccc2[N+](=O)[O-])s1	5%	-3	1%	1%	-2
CC(C)NC(=O)c1cc(-c2ccc3c(c2)OCO3)on1	3%	26*	-3%	-10%	104*
O=S(=O)(Nc1ccc(-c2cn3ccccc3n2)cc1)c1ccccc1	1%	28*	-4%	3%	87*
O=C(NNC(=O)C12CC3CC(CC(C3)C1)C2)[C@@H]1C[C@H]1c1ccccc1	5%	26*	6%	·	46*
COc1ccc(CNc2nc(-c3c(C)noc3C)nc3ccccc23)c(OC)c1	·	·	-13%	·	·
O=C(NC1CCCN(CCc2ccccc2)C1)c1c(F)cccc1F (centres undefined)	-2%	1	2%	4%	2
O=C(Nc1nc2ccccc2s1)c1ccccc1[N+](=O)[O-]	-4%	46*	-20%	0%	60*
CCc1c(C)nc(SCC(=O)Nc2ccc(Br)cc2)[nH]c1=O	10%	-6	4%	4%	-11
CC(C)c1ccc(CC(NC(=O)c2ccccc2)C(=O)NCC(=O)O)cc1 (centres undefined)	2%	-2	7%	·	9
CCOC(=O)CSc1nc(C)c2ccc(C)cc2n1	1%	12*	3%	2%	44
O=C(NCCCCNC(=O)c1ccccc1F)c1ccccc1F	-6%	-4	-5%	4%	-4
Cc1ccc(-c2nc3ncccc3o2)cc1N	-1%	49*	-3%	-5%	62*
SMILES	LmPK inhibitor	Cycloheximide cs	Giardia FBPA inh	NS1 inh	Shiga inhibitor
COc1ccccc1NC(=O)C/C(C)=N/NC(=O)c1ccccn1	2%	33*	12%	-8%	63*
CC(C)Oc1ccc(C(CC(=O)O)Cc2ccccc2)cc1 (centres undefined)	-3%	-3	6%	4%	2
Cc1ccc(-c2csc(Nc3ccccn3)n2)cc1	-4%	35*	5%	-25%	·
COc1ccc(N/C=C\C(=O)c2ccc3c(c2)OCO3)cc1	-23%	63*	-13%	-138%	88*
Cc1ccccc1OCCn1ccnc1	-1%	38*	?	-7%	-4
Cc1csc(NC(=O)c2cc3c(s2)-c2ccccc2OC3)n1	1%	59*	1%	?	+
O=C(/C=C\Nc1ccc2c(c1)OCO2)c1ccc(Cl)s1	-11%	57*	-6%	·	71*
COc1ccc(-c2c(NC(=O)CC(C)C)n(C)c3ccccc3c2=O)cc1OC	0%	2	-16%	14%	-4
Cc1nc2sccn2c(=O)c1S(=O)(=O)Nc1ccc(N2CCN(S(C)(=O)=O)CC2)cc1	-1%	-9	-12%	?	-16
CCOc1ccc(Nc2cc(C)nc(N3CCOCC3)n2)cc1	-3%	-5	-14%	-9%	-5
CCOC(=O)c1ccc(NC(=S)NC2CCCC2)cc1	4%	22*	0%	-42%	+
CCCCc1nc2cc(C(=O)N3CCNC(=O)C3)ccc2o1	-4%	14*	6%	1%	1
O=C(Nc1ccc(OC(F)(F)F)cc1)c1cnc2n(c1=O)CCS2	2%	16*	4%	-31%	21
COc1ccc(/C=C2\CCCC3C2=NN(C(=O)CSc2ncn[nH]2)C3c2ccc(OC)cc2)cc1 (centres undefined)	1%	-3	-1%	?	-11
O=C(CSC1=NNC(c2ccccn2)S1)Nc1ccc(C(F)(F)F)cc1 (centres undefined)	3%	23*	6%	2%	38*
Cc1ccc(-n2nnnc2SCC(=O)Nc2ccc3c(c2)OCCO3)cc1C	7%	7	10%	2%	9
CC(C)(C)c1cc(NC(=O)c2ccc(OC3CCCC3)cc2)no1	6%	3	0%	2%	18
COc1ccc(C2Oc3cc(OC)cc(OC)c3CC2O)cc1 (centres undefined)	·	·	-11%	·	·
O=C(CSCc1ccc(Cl)cc1)Nc1cc([N+](=O)[O-])ccc1O	2%	16	11%	-5%	46*
Cc1nc2ccccn2c1-c1csc(Nc2cccc(C(=O)O)c2)n1	0%	-7	?	-1%	43
Cc1ccc(NC(=O)/C(C#N)=C/c2cccs2)c(C)c1	7%	50*	0%	4%	101*
O=C(CSc1nnc(CNc2ccc(F)cc2)o1)c1ccccc1	6%	21*	-15%	0%	32
COc1ccc(S(=O)(=O)N(C)CC(=O)Nc2ccc3c(c2)OCO3)cc1OC	6%	7.8*	17%	-2%	16
CC(=O)C1=NOC(CNc2ncc(C(F)(F)F)cc2Cl)C1 (centres undefined)	2%	17*	-1%	-8%	81
COc1cccc(OC)c1C(=O)Nc1nc2cc3c(cc2s1)OCO3	5%	-2	2%	3%	16
SMILES	LmPK inhibitor	Cycloheximide cs	Giardia FBPA inh	NS1 inh	Shiga inhibitor
Cn1cc(Cl)c(C(=O)OCC(=O)Nc2cccc(Cl)c2)n1	-1%	-6	3%	1%	3
CCCC(=O)Nc1ccc(-c2nc3ncccc3o2)cc1	1%	20*	4%	-21%	175
Cn1cccc1/C=C1/SC(=O)N(CC(=O)N2CCCC2)C1=O	0%	3	-5%	·	-7
COc1ccc(C(=O)Nc2cc(Cl)ccc2OC(=O)c2ccc(OC)cc2)cc1	-2%	65*	-2%	-5%	89*
COc1ccc(N(C)C(=O)CN(C)S(=O)(=O)c2ccc3c(c2)c(=O)n(C)c(=O)n3C)c(OC)c1	0%	-1	6%	0%	-2
c1ccc2c3c(ccc2c1)OCC1CONC31 (centres undefined)	-3%	15	4%	·	6
